Reference: PubChem BioAssay
Active and inactive are the calls of the source.

Legend:
[1] = anti-His antibody binders, primary screen, artefact control for SMM control protein annotation, biochemical, small-molecule microarray, 635 nm fluorescence (AID 1128); conditions: anti-His Alexa647 antibody binding, higher = more signal;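 also: score merges feature fluorescence with signal-to-noise for each printed compound spot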
[2] = test system: Human papillomavirus type 1a E7 protein (residues 1-88); assay: HPV1a E7 small-molecule binders, primary screen, biochemical, small-molecule microarray, residues 1-88, 635 nm (AID 1129); conditions: small-molecule microarray binding, fluorescence 635 nm; higher = more signal
[3] = target: Focal adhesion kinase 1 (Homo sapiens) (UniProt Q05397); assay: small-molecule microarray binders of FAK, primary screen, biochemical, 635/667 nm fluorescence, BSA, DTT (AID 1130); conditions: PTK2 binding, 635 nm fluorescence, higher = more signal;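 also: composite of spot emission at 667 nm and signal to noise over triplicate slides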
[4] = test system: Fibrinogen (Alexa647-labelled); assay: fibrinogen binders on compound microarrays, profiling panel, artefact control for SMM control-protein annotation, biochemical, small-molecule microarray, 635/667 nm fluorescence (AID 1131); conditions: fibrinogen-A647 binding fluorescence, higher = more signal;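 also: z-score merges 667 nm fluorescence with per-spot signal-to-noise over triplicate slides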
[5] = target: Follistatin (Homo sapiens) (UniProt P19883); assay: follistatin binders on small-molecule microarrays, primary screen, biochemical, small-molecule microarray, 635/667 nm fluorescence (AID 1132); conditions: FST binding, 635 nm fluorescence, higher = more signal
[6] = target: Fibroblast growth factor 2 (Homo sapiens) (UniProt P09038); assay: FGF2 binders on small-molecule microarrays, primary screen, biochemical, small-molecule microarray, 635/667 nm fluorescence (AID 1133); conditions: small-molecule microarray binding, FGF2, fluorescence 635/667; higher = more signal
[7] = mitochondrial membrane potential change in A549 cells, profiling panel, cell-based, JC-1 fluorescence, basal, 24 h, 100 nL (AID 1138); conditions: higher = more signal;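 also: A549 lung adenocarcinoma cells under basal conditions with no added stimulus; test concentration not given here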
[8] = test system: Lefty1; assay: Lefty1 binders on small-molecule microarrays, primary screen, biochemical, small-molecule microarray, 635/667 nm fluorescence (AID 1139); conditions: small-molecule microarray binding, fluorescence 635/667; higher = more signal
[9] = test system: wheat germ agglutinin (Triticum aestivum), Alexa647-labelled; assay: wheat germ agglutinin binders on compound microarrays, profiling panel, artefact control for SMM control-protein annotation, biochemical, small-molecule microarray, 635/667 nm fluorescence (AID 1140); conditions: WGA-A647 binding, 635 nm fluorescence, higher = more signal;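 also: score merges 667 nm feature emission with signal to noise over triplicate slides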
[10] = target: Luciferin 4-monooxygenase (Photinus pyralis) (UniProt P08659); assay: firefly luciferase enzyme inhibitors, primary screen, biochemical, luminescence, purified enzyme, 2006 set (AID 1141); conditions: SteadyGlo luminescence, 30 min, higher = more signal, called active from +8 up or from −8 down;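 also: cell-free assay with purified firefly luciferase at 100 ng per well in PBS; test concentration not given here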
Luciferin 4-monooxygenase (Photinus pyralis), sequence (P08659 whole entry, looked up): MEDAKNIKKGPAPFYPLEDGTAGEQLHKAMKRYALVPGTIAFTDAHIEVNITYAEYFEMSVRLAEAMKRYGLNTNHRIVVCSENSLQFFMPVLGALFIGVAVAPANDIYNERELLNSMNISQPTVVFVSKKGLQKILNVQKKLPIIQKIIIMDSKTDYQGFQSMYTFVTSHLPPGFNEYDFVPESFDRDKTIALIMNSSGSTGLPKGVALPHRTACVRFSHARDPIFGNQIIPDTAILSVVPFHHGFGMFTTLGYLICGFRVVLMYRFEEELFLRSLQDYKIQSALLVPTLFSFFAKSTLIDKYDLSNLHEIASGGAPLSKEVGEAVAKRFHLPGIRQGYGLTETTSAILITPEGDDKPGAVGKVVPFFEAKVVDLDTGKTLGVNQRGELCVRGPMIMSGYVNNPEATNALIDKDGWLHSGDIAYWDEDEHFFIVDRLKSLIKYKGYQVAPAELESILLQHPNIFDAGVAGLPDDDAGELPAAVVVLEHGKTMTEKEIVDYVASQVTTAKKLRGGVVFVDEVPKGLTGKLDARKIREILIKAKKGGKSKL

Follistatin (Homo sapiens), sequence (P19883 whole entry, looked up): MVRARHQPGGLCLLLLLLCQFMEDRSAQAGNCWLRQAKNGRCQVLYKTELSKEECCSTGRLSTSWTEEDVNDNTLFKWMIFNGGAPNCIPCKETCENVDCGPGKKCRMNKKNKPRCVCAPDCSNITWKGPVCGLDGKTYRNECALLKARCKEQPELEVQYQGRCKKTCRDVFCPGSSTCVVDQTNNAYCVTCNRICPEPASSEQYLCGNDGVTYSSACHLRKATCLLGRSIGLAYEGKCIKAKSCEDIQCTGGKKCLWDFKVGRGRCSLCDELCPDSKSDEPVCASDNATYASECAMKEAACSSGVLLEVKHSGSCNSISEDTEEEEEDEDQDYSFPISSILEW
Focal adhesion kinase 1 (Homo sapiens), sequence (Q05397 whole entry, looked up): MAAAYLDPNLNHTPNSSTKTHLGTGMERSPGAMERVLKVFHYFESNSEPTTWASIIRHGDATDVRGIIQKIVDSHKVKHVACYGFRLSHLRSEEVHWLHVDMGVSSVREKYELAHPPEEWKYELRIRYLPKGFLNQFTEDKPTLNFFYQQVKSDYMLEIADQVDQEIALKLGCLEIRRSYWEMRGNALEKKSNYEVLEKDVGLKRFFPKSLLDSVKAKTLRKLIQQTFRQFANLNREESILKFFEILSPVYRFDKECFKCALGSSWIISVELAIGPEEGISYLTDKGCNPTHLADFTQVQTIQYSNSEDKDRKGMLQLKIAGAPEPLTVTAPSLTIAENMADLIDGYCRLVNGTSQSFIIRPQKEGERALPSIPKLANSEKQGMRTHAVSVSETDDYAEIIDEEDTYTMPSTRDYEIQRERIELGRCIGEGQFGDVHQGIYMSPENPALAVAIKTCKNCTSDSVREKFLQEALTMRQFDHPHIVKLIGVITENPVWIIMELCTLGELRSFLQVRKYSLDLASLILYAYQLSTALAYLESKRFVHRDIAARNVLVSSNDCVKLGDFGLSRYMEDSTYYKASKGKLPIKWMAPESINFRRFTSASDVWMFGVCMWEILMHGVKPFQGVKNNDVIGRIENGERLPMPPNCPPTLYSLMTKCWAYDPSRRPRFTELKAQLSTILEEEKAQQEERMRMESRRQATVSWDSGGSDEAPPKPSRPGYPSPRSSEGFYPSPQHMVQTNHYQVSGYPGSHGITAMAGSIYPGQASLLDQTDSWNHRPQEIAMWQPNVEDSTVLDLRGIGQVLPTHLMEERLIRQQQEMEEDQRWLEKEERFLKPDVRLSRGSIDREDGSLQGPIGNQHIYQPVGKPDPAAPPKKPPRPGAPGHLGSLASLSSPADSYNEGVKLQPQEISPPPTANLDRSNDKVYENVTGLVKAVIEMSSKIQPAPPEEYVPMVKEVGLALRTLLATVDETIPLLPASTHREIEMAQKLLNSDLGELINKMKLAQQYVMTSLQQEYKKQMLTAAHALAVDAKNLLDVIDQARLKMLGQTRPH
Fibroblast growth factor 2 (Homo sapiens), sequence (P09038 whole entry, looked up): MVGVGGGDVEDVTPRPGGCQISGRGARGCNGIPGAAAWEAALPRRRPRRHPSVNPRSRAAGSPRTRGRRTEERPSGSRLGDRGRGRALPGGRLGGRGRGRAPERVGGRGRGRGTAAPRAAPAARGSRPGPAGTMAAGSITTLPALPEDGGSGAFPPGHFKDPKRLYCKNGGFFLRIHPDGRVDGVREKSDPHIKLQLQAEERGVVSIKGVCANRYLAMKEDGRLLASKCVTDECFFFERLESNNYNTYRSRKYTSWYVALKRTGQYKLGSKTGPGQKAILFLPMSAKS

Row | Structure (SMILES) | composite z-score [1] | composite z-score [2] | composite z-score [3] | composite z-score [4] | composite z-score [5] | composite z-score [6] | z-score [7] | composite z-score [8] | composite z-score [9] | z-score [10]
1 | C[C@@H](ON=C1[C@H]2CCn3c(=O)n(-c4ccccc4)c(=O)n3[C@H]2[C@H](O)[C@@H]2O[C@H]12)c1cn([C@@H]2COC[C@H]2O)nn1 | -0.0522 | 0.619 | 0.0584 | 0.544 | 0.414 | 0.433 | -0.339 | 0.691 | 0.0978 | 0.704 (inactive)
2 | Cc1cc2c(nc1C)CCCN2CC(O)CN1CCCc2nc(C)c(C)cc21 | 1.92 | -0.0317 | 0.281 | -0.575 | 0.817 | 1.06 | -0.685 | 0.454 | 0.562 | 0.723 (inactive)
3 | COC(=O)CC=C[C@@H](C)[C@@H](C=NO[C@@H]1O[C@H](COC(C)=O)[C@@H](OC(C)=O)[C@H](OC(C)=O)[C@H]1OC(C)=O)NS(=O)(=O)c1ccc(C)cc1 | -0.588 | -0.231 | 0.14 | -0.083 | 0.484 | 0.35 | -0.63 | 0.647 | -0.986 | 1.08 (inactive)
4 | CC(C)CON=C1C[C@@H](O)[C@@H](O)[C@@H]2[C@@H]3C(=O)N(C4CCCCC4)C(=O)[C@@H]3CC[C@@H]12 | 0.889 | -0.586 | 0.955 | 0.476 | 0.0116 | -0.309 | -0.572 | 0.225 | 0.556 | 0.0051 (inactive)
5 | Cc1ccc(S(=O)(=O)OC[C@H]2CN3[C@H](c4ccc(Br)cc4)[C@@H](C)CC[C@H]3C(=O)O2)cc1 | 0.924 | 0.269 | 0.0817 | 0.596 | 1.1 | 1.45 | 1.78 | 0.198 | 0.11 | -0.849 (inactive)
6 | COC(=O)[C@H]1[C@@H](O)[C@@]2(O)c3ccccc3O[C@@]2(c2ccccc2)[C@@H]1c1ccccc1 | 0.434 | 0.0845 | -0.257 | -0.842 | 0.101 | 0.352 | 0.266 | 0.285 | 1.01 | 0.487 (inactive)
7 | C#CCCCON=C1C[C@@H](O)[C@@H](O)[C@@H]2[C@@H]3C(=O)N(c4ccc(F)cc4F)C(=O)[C@@H]3CC[C@@H]12 | -0.0071 | 0.111 | 0.131 | 0.265 | 0.141 | 0.474 | -0.633 | 0.322 | 0.238 | 1.04 (inactive)
8 | CCOC(=O)[C@H](CC(C)C)NC(=O)CCC1CC(OC(=O)NCc2ccc3c(c2)OCO3)CC2(CCCC(COC(=O)NCC(c3ccccc3)c3ccccc3)O2)O1 (stereo not given in full) | 0.423 | 0.572 | -0.2 | 0.683 | 0.669 | 0.191 | -0.025 | 1.32 | 0.61 | 0.864 (inactive)
9 | CC(CCN1CCCCc2nc(C)c(C)cc21)=NOC[C@@H](C)[C@H](OCc1ccccc1)C(C)C | 1.59 | -0.824 | -0.0923 | -2.81 | -2.3 | -0.84 | 0.37 | -0.795 | -0.614 | -0.486 (inactive)
10 | CC(=O)OC[C@H]1O[C@@H](ON=C(C)CCN2CCCc3nc(C)c(C)cc32)[C@H](OC(C)=O)[C@@H](OC(C)=O)[C@@H]1OC(C)=O | 0.269 | 1.15 | 0.36 | 0.602 | 0.881 | 0.664 | -1.13 | 0.889 | 0.476 | 0.788 (inactive)
11 | CCOC(=O)[C@H](CC(C)C)NC(=O)CCC1CC(OC(=O)NCc2ccc3c(c2)OCO3)CC2(CCCC(COC(=O)NCc3cccc(C(F)(F)F)c3)O2)O1 (stereo not given in full) | 0.339 | 0.218 | 0.201 | -0.092 | 0.337 | 0.363 | -0.326 | 0.389 | 0.144 | 0.679 (inactive)
12 | CCOC(=O)CCN1C(=O)[C@H]2[C@H]3[C@H](O)[C@H](O)CC(=NOCC(C)C)[C@H]3CC[C@H]2C1=O | -0.0537 | -0.204 | -0.0454 | 0.416 | -0.143 | -0.0435 | 0.46 | -0.0892 | 0.293 | -0.562 (inactive)
13 | Cc1ccc(S(=O)(=O)N[C@@H]2COC(=O)[C@@H](C)COC(=O)CC=C[C@H]2C)cc1 | 0.204 | 0.389 | -0.033 | 0.466 | 0.516 | 0.636 | 0.493 | 0.383 | -0.0537 | -0.836 (inactive)
14 | C[C@@H](c1ccccc1)N1C(=O)[C@H]2[C@H]3[C@H](O)[C@H](O)CC(=O)[C@H]3CC[C@H]2C1=O | 0.335 | 0.654 | 0.336 | 0.747 | 0.213 | 0.284 | 0.911 | 0.134 | 0.0458 | -1.36 (inactive)
15 | C[C@H]1Cc2c(COc3ccccc3)nc3c(c2CO1)CN(CCOc1ccccc1)CC3 | 1.07 | 0.804 | 0.673 | 0.702 | 1.18 | 0.537 | 4.09 | 1.13 | 0.346 | -1.19 (inactive)
16 | O=C1C=C[C@@H](O)[C@@H]2[C@@H]3C(=O)N(C[C@@H]4CCCO4)C(=O)[C@@H]3CC[C@@H]12 | 0.518 | 0.686 | 0.18 | 0.418 | 0.23 | 0.535 | -0.117 | 0.756 | 0.221 | -0.0563 (inactive)
